Article PMC7862700, “An all-to-all approach to the identification of sequence-specific readers for epigenetic DNA modifications on cytosine”

How the values were obtained:
Experiment in all cases: DAPPL (digital affinity profiling via proximity ligation, sequencing); 10 mM Tris-HCl pH 7.5, 50 mM NaCl, 1 mM DTT, 4% glycerol, room temperature, 30 min; GST-TFs on glutathione beads, 16-mer random dsDNA library, 0.1% formaldehyde crosslink after washing; high values mean tight binding
FLI1 = molecular target: T1, FLI1 (Homo sapiens, UniProt Q01543 1-452); conditions: protein: recombinant; tags: N-terminal GST; dsDNA, one strand shown
T1 sequence: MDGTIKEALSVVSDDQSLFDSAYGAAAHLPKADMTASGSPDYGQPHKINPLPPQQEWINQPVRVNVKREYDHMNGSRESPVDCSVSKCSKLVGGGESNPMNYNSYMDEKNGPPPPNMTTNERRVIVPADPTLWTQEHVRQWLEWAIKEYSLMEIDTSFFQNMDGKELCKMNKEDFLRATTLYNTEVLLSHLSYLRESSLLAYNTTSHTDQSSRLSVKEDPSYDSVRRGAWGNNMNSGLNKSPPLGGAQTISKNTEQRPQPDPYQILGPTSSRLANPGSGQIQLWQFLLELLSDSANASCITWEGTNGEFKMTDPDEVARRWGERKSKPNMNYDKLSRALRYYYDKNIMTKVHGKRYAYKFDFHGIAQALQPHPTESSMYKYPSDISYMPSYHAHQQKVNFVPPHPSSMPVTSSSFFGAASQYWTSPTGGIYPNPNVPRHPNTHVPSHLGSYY
Method in brief: (§1)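 Pools of DNA-barcoded human transcription factors, expressed in yeast as GST fusions on glutathione beads and combined with a tag-only sample, were incubated with 200 nmole of a 16-mer random double-stranded DNA library. Incubation took 30 min at room temperature in Tris/NaCl/DTT/glycerol buffer and was followed by washing, 0.1% formaldehyde crosslinking, proximity ligation (BsaI/T4 ligase, 1 h, 37 °C), PCR amplification and sequencing on an Illumina NextSeq500. Binding signal is the ratio of a hexamer's read frequency for a factor to its frequency for the tag-only sample.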

ELK1 = molecular target: T2, ELK1 (Homo sapiens, UniProt P19419 1-428); conditions: protein: recombinant; tags: N-terminal GST; dsDNA, one strand shown
T2 sequence: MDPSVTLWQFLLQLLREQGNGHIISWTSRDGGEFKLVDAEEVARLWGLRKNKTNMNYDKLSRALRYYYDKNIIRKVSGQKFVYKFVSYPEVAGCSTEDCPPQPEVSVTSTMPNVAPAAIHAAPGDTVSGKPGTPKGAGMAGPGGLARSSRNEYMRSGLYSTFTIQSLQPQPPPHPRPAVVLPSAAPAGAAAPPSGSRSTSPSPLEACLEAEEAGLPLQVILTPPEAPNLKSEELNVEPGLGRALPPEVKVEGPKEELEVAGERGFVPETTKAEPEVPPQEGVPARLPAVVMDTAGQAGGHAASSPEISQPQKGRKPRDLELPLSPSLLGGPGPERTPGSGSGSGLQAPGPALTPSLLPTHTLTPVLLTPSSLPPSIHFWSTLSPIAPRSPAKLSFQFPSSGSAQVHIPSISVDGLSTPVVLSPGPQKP
Method in brief: as §1

GABPA = molecular target: T3, GABPA (Homo sapiens, UniProt Q06546 1-454); conditions: protein: recombinant; tags: N-terminal GST; dsDNA, one strand shown
T3 sequence: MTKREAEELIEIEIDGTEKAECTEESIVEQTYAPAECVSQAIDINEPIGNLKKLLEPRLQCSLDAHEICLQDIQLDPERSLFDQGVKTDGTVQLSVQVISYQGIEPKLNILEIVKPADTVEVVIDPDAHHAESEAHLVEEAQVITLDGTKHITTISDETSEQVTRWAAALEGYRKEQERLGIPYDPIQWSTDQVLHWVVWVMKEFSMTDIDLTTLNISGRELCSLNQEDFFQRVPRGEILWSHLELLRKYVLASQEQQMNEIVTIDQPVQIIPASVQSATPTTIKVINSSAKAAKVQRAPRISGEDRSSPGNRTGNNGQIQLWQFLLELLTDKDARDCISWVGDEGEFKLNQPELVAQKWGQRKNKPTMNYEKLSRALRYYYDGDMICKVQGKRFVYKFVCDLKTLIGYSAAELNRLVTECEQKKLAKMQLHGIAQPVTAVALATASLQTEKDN
Method in brief: as §1

ERG = molecular target: T4, ERG (Homo sapiens, UniProt P11308 1-479); conditions: protein: recombinant; tags: N-terminal GST; dsDNA, one strand shown
T4 sequence: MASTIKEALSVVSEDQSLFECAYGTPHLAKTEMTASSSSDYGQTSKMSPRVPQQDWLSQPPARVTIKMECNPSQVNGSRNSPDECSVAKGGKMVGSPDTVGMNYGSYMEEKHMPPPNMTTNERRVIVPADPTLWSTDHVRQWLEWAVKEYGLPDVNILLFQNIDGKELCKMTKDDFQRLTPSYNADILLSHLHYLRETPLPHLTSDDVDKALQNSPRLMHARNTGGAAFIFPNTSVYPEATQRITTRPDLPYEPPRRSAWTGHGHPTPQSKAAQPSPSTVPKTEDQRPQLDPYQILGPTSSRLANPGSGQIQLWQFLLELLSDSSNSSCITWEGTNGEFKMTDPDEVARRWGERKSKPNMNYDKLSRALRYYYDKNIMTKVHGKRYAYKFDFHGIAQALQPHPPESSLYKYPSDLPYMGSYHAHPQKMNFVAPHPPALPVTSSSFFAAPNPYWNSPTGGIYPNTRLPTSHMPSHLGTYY
Method in brief: as §1

ELF1 = ELF1 (Homo sapiens, UniProt P32519 1-619); conditions: protein: recombinant; tags: N-terminal GST; dsDNA, one strand shown
ELF1, sequence (P32519 whole entry): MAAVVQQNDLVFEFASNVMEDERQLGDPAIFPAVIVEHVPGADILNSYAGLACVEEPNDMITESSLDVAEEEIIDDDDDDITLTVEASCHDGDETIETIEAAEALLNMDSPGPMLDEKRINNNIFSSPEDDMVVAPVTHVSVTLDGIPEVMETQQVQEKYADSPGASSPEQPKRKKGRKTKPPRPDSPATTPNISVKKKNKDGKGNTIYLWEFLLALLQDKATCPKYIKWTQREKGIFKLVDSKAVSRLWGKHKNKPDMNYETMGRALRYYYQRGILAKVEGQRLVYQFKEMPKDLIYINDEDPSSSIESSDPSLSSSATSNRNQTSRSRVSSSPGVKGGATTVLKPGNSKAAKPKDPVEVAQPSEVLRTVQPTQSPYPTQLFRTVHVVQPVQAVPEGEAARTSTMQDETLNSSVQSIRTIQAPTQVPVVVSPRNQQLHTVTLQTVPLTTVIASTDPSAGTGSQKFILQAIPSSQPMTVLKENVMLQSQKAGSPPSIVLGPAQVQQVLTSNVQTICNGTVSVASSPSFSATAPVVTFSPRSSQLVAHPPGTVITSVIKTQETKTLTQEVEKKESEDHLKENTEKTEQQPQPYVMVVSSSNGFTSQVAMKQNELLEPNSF
Method in brief: as §1

EHF = molecular target: T5, EHF (Homo sapiens, UniProt Q9NZC4 1-300); conditions: protein: recombinant; tags: N-terminal GST; dsDNA, one strand shown
T5 sequence: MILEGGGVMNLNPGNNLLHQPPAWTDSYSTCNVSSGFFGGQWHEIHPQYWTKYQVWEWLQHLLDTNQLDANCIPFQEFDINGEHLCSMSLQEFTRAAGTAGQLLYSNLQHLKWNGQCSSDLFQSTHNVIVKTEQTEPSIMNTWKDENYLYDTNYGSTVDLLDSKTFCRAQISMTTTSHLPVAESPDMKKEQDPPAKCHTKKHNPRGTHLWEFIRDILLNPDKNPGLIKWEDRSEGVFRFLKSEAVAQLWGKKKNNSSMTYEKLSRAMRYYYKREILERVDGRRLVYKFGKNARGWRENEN
Method in brief: as §1

SPI1 = SPI1 (Homo sapiens, UniProt P17947 1-270); conditions: protein: recombinant; tags: N-terminal GST; dsDNA, one strand shown
Method in brief: as §1

SPIB = SPIB (Homo sapiens, UniProt Q01892 1-262); conditions: protein: recombinant; tags: N-terminal GST; dsDNA, one strand shown
SPIB, sequence (Q01892 whole entry): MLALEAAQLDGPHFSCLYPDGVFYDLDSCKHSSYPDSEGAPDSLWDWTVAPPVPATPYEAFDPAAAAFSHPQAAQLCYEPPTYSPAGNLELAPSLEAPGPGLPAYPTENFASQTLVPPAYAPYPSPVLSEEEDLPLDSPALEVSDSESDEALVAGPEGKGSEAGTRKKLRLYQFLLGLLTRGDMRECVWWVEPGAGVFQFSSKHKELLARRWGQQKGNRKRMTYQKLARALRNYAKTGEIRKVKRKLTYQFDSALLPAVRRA
Method in brief: as §1

FEV = molecular target: T6, FEV (Homo sapiens, UniProt Q99581 1-238); conditions: protein: recombinant; tags: N-terminal GST; dsDNA, one strand shown
T6 sequence: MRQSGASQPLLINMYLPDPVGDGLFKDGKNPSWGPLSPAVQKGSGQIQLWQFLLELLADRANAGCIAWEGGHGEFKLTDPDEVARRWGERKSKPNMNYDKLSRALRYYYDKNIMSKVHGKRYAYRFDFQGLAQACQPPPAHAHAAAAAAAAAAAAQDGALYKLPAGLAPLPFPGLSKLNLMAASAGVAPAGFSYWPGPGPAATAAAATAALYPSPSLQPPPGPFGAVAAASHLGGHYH
Method in brief: as §1

ETV5 = ETV5 (Homo sapiens, UniProt P41161 1-510); conditions: protein: recombinant; tags: N-terminal GST; dsDNA, one strand shown
ETV5, sequence (P41161 whole entry): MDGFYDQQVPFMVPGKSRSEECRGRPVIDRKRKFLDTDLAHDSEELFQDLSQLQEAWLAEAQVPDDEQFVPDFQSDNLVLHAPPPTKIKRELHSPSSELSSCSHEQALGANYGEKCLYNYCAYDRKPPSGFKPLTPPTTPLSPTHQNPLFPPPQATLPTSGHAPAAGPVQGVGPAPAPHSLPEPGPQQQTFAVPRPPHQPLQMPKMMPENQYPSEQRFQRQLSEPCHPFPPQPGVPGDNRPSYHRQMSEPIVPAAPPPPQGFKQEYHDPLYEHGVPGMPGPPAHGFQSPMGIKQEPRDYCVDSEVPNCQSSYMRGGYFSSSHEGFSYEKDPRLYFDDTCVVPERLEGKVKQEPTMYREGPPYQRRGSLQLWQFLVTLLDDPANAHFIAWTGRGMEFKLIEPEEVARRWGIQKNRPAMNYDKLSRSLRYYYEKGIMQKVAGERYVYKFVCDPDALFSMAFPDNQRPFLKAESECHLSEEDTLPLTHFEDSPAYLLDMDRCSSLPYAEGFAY
Method in brief: as §1

HSF1 = HSF1 (Homo sapiens, UniProt Q00613 1-529); conditions: protein: recombinant; tags: N-terminal GST; chain copies: 3; dsDNA, one strand shown
HSF1, sequence (Q00613 whole entry): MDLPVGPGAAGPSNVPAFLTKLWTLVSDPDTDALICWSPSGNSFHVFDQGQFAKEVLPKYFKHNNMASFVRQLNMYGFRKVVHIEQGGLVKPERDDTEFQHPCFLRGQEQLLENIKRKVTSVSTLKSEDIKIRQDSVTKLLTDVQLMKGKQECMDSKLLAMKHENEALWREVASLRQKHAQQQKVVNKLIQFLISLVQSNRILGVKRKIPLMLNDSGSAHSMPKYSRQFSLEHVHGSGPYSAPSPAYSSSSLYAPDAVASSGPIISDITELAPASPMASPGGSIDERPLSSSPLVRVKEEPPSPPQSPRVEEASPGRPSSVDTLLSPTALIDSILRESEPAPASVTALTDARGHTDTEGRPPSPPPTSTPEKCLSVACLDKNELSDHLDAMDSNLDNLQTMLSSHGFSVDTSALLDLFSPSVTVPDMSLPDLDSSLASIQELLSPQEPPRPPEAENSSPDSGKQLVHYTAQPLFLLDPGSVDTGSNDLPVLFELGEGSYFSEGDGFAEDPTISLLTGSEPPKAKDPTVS
Method in brief: as §1

SPIC = molecular target: T7, SPIC (Homo sapiens, UniProt Q8N5J4 1-248); conditions: protein: recombinant; tags: N-terminal GST; dsDNA, one strand shown
T7 sequence: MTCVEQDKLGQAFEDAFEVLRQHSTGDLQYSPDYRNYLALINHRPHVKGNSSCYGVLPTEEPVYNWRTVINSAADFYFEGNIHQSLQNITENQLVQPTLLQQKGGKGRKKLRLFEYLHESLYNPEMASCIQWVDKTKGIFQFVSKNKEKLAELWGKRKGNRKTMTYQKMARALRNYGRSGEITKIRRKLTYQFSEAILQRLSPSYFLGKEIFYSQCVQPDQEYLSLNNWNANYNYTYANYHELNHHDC
Method in brief: as §1

ELF4 = ELF4 (Homo sapiens, UniProt Q99607 1-663); conditions: protein: recombinant; tags: N-terminal GST; dsDNA, one strand shown
ELF4, sequence (Q99607 whole entry): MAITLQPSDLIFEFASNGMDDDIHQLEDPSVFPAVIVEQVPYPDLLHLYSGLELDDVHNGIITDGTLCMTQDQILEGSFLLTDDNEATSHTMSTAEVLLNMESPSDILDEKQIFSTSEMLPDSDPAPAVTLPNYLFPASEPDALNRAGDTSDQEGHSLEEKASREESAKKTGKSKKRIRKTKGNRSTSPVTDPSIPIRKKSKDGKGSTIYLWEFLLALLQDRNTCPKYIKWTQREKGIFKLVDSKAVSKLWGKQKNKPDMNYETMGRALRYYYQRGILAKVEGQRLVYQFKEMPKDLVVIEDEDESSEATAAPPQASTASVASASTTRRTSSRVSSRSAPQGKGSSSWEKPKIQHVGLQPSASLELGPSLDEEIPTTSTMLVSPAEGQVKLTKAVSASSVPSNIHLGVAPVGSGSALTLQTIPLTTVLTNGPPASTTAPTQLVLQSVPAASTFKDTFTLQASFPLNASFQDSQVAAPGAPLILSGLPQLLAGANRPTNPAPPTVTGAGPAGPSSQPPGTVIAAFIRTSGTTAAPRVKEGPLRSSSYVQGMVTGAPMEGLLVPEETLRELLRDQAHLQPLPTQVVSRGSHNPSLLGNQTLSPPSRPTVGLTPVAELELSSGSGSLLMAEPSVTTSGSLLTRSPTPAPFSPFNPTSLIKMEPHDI
Method in brief: as §1

ELK4 = molecular target: T8, ELK4 (Homo sapiens, UniProt P28324-2 1-405); conditions: protein: recombinant; tags: N-terminal GST; dsDNA, one strand shown
T8 sequence: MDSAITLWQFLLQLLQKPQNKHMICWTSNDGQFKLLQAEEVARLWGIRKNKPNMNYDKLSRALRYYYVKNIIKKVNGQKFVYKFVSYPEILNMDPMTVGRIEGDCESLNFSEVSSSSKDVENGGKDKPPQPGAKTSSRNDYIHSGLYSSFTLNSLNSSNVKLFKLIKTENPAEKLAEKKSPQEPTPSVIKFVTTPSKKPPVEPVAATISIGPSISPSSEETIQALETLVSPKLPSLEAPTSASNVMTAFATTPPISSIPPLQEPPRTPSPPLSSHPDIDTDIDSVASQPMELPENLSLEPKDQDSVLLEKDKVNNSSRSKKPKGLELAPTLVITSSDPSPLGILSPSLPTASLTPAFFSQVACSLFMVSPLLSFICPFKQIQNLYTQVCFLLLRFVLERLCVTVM
Method in brief: as §1

ETV2 = molecular target: T9, ETV2 (Homo sapiens, UniProt O00321 1-342); conditions: protein: recombinant; tags: N-terminal GST; dsDNA, one strand shown
T9 sequence: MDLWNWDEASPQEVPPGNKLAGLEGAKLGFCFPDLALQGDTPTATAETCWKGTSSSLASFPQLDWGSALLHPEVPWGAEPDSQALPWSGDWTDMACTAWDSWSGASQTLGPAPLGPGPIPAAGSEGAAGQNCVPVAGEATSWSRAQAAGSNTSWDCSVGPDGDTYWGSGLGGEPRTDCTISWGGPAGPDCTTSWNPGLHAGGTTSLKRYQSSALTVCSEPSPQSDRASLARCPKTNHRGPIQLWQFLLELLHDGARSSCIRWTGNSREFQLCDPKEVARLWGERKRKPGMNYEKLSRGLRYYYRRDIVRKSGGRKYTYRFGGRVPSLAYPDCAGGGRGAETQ
Method in brief: as §1

ELF3 = molecular target: T10, ELF3 (Homo sapiens, UniProt P78545 1-371); conditions: protein: recombinant; tags: N-terminal GST; dsDNA, one strand shown
T10 sequence: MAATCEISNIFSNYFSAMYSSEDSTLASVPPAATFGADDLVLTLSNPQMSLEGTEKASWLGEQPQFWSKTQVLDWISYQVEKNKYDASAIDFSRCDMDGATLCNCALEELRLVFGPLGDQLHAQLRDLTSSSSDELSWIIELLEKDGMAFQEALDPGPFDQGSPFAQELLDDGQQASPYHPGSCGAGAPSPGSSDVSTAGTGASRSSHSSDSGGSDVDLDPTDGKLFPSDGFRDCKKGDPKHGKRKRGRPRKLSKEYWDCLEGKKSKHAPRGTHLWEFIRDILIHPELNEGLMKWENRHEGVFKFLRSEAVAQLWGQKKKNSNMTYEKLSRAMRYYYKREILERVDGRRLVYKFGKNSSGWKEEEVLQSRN
Method in brief: as §1

CRX = CRX (Homo sapiens, UniProt O43186 1-299); conditions: protein: recombinant; tags: N-terminal GST; dsDNA, one strand shown
CRX, sequence (O43186 whole entry): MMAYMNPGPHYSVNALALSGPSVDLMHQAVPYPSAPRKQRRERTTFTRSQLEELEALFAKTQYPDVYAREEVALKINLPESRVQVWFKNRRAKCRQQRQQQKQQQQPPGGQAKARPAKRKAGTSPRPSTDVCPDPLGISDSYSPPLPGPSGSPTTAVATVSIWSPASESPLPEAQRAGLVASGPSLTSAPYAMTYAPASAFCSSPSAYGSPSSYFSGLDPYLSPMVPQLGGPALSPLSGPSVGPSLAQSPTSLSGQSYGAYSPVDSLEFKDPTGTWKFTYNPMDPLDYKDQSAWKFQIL
Method in brief: as §1

ETV1 = ETV1 (Homo sapiens, UniProt P50549 1-477); conditions: protein: recombinant; tags: N-terminal GST; dsDNA, one strand shown
ETV1, sequence (P50549 whole entry): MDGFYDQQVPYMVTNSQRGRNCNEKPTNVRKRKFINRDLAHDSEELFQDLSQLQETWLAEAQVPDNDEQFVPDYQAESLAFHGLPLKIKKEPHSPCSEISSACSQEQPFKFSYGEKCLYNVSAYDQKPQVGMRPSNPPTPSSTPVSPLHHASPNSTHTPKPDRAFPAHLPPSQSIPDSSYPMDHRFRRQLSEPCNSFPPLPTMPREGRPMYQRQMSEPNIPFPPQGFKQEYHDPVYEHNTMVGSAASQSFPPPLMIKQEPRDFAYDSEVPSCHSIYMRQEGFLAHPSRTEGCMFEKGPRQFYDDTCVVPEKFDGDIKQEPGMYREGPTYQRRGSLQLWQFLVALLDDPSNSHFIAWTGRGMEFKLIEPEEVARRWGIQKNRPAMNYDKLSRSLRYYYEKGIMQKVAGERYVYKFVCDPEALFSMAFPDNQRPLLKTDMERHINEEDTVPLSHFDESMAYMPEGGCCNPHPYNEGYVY
Method in brief: as §1

Sequence: TATGCC
- binding signal (FLI1): 1.11 fold enrichment (6-mer frequency, TF over GST control)
- binding signal (ELK1): 1.27 fold enrichment (6-mer frequency, TF over GST control)
- binding signal (GABPA): 1.21 fold enrichment (6-mer frequency, TF over GST control)
- binding signal (ERG): 1.17 fold enrichment (6-mer frequency, TF over GST control)
- binding signal (ELF1): 1.2 fold enrichment (6-mer frequency, TF over GST control)
- binding signal (EHF): 1.18 fold enrichment (6-mer frequency, TF over GST control)
- binding signal (SPI1): 1.11 fold enrichment (6-mer frequency, TF over GST control)
- binding signal (SPIB): 1.26 fold enrichment (6-mer frequency, TF over GST control)
- binding signal (FEV): 1.13 fold enrichment (6-mer frequency, TF over GST control)
- binding signal (ETV5): 1.18 fold enrichment (6-mer frequency, TF over GST control)
- binding signal (HSF1): 1.06 fold enrichment (6-mer frequency, TF over GST control)
- binding signal (SPIC): 1.28 fold enrichment (6-mer frequency, TF over GST control)
- binding signal (ELF4): 1.15 fold enrichment (6-mer frequency, TF over GST control)
- binding signal (ELK4): 1.17 fold enrichment (6-mer frequency, TF over GST control)
- binding signal (ETV2): 1.05 fold enrichment (6-mer frequency, TF over GST control)
- binding signal (ELF3): 1.01 fold enrichment (6-mer frequency, TF over GST control)
- binding signal (CRX): 1.18 fold enrichment (6-mer frequency, TF over GST control)
- binding signal (ETV1): 1.28 fold enrichment (6-mer frequency, TF over GST control)
